# High-throughput results deposited in PubChem BioAssay by National Center for Advancing Translational Sciences (NCATS).
# Only some compounds are listed: those with a hit (about 5.7% of all), similar ones and a draw of the others.
# PI4K2A block = blocks human PI4K2A kinase activity; Q9BTU6; actives 0.13% (n = 420,000); AID 1346378; purified PI4K2A, ADP-Glo luminescence, 1 h; stronger effect = lower value; activity change, negative = inhibition, % at 76.9 µM; in the data active = activity change below about -50%; inconclusive = mostly about -30% to -49%;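 note: -100% = wells without enzyme as full effect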
# Target sequence (Q9BTU6 whole entry, looked up): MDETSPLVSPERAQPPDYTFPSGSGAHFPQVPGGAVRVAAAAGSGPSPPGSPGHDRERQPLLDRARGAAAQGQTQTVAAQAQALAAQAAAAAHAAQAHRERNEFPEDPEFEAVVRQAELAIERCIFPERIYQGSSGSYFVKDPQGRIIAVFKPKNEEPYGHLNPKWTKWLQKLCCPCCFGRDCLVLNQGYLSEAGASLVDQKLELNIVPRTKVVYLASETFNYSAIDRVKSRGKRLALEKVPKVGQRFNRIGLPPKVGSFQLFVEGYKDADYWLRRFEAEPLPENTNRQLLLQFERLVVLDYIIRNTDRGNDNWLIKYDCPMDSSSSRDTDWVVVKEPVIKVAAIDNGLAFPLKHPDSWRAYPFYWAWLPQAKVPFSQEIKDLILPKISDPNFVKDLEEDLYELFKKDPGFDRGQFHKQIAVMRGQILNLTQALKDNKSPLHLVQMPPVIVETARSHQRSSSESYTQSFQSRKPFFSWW
#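 Compounds are screened against recombinant PI4K2A using PI as substrate and ATP, the latter dispensed at 300 microM. Reactions run one hour at ambient temperature before ADP-Glo detection; full inhibition defined by wells lacking enzyme.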
# A549 viability = kills or reduces viability of A549 cells in Nrf2 counter-screen | A549 ARE-Fluc cells, CellTiter-Fluor viability, 18-24 h | Potency, µM (doses to about 46 µM), for inactives: top-dose activity change, negative = cytotoxicity, usual class: inhibitors | actives 0.16% (n = 390,000); note: potency is the fitted concentration of half-maximal effect
#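 A549 ARE-Fluc cells in 5% FBS OPTI-MEM, 5000 cells/well, rested 2 h then exposed to compounds in concentration-response for 18-24 h at 37 °C. Viability by CellTiter-Fluor fluorescence (Ex 405/Em 525) after 30 min; luciferase luminescence (BugLite, 15 min, RT) read afterwards.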
# Nrf2 block = blocks Nrf2 signaling; Potency, µM (titrated, usually from 46 µM), for the others: top-dose activity change, negative = inhibition, hits mostly inhibitors; AID 504444; A549 ARE-Fluc reporter, luciferase luminescence, 18-24 h; actives 2.1% (n = 360,000); note: potency is the fitted concentration of half-maximal effect; nearly all actives have a fitted effect of over 60% in size
#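 Quantitative HTS in A549 cells stably bearing an antioxidant response element-firefly luciferase construct. Inhibition of Nrf2-driven transcription was scored by luminescence after 18-24 h of compound exposure at 37 °C.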
# KB-V1 MDR tox = kills drug-selected multidrug resistant KB-V1 cells; actives 3.4% (n = 400,000); Potency, µM (series often up to 46.1 µM), hits mostly cytotoxic; KB-V1 MDR cells viability, CellTiter-Glo, 72 h; note: potency is the fitted concentration of half-maximal effect; nearly all actives have a fitted effect of over 60% in size
#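 Compound-treated KB-V1 multidrug-resistant cells, 72 h, 37 degrees C; viability by CellTiter-Glo. Fitted qHTS curves give the values.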
# KB-3-1 tox = KB-3-1 parental cell cytotoxicity. actives 1.4% (n = 400,000). AID 1347075. KB-3-1 viability, CellTiter-Glo ATP luminescence, 72 h. Potency, µM (series often up to 46.1 µM), actives largely listed as cytotoxic; note: potency is the fitted concentration of half-maximal effect; nearly all actives have a fitted effect of over 60% in size
#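 72 h, 37 °C compound treatment of KB-3-1 parental cells; CellTiter-Glo added, 10 min, luminescence read. Data corrected against DMSO-only plates and normalized before curve fitting.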
# Giardia kill = kills Giardia lamblia | Giardia lamblia trophozoite viability | activity change, % at 7.66 µM, hits read low | actives 0.15% (n = 340,000); in the data active = activity change below about -80%; inconclusive = between about -30% and that limit;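 note: parasites exposed to compound for two days anaerobically before the ATP read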
#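 Killing of trophozoites was scored by loss of ATP luminescence after a 48 hrs anaerobic exposure to compounds at 37 deg C, using 100 cells per well.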
# Numbers without * were called inactive; i = inactive; ? = inconclusive; . = no result shown. Unless noted, calls come from the whole dose curve; as a rule, active = well fitted curve in the direction sought with a large enough effect; inconclusive = small, poorly fitted or top-dose-only effect, or another doubt; inactive = no such curve, though single readings can be large; an effect the other way counts as inactive or inconclusive. Unless noted, % is set by controls: 0 for no effect and ±100 for the full control effect.
SMILES,PI4K2A block,A549 viability,Nrf2 block,KB-V1 MDR tox,KB-3-1 tox,Giardia kill
COC(=O)CSc1nnc(-c2ccc(NS(=O)(=O)c3ccc(C)c(C)c3)cc2)o1,-2,.,.,.,.,.
CCOC(=O)c1ccc(CNc2ncnc3nc[nH]c23)cc1,.,-3%,?,i,i,17
CC(Oc1ccccc1)C(=O)N[C@@H]1C(=O)N2C(C(=O)O)C(C)(C)S[C@H]12 (stereo not given in full),.,.,.,i,i,.
COc1cccc(-c2cc(C(=O)Nc3nc4ccccc4s3)c3ccccc3n2)c1,-1,-5%,-17%,21µM*,i,-6
C=CCN1[C@H](CC(C)C)COc2cccc(N3CCSCC3)c2S1(=O)=O,1,.,.,.,.,.
C[C@H]1O[C@@H](n2c3ccc(Cl)cc3c3ccc4c5cc(Cl)ccc5[nH]c4c32)[C@H](O)[C@H](O)[C@H]1O,-1,.,.,.,.,.
O=C(Nc1cccc(Cl)c1)N1CCN2C(=O)c3ccccc3C12c1ccccc1 (stereo not given),1,?,21µM*,i,?,-5
Cc1cc(NC(=O)C2CCCN(S(=O)(=O)c3cccc4nonc34)C2)ccc1Br (stereo not given),-1,-9%,8%,.,.,20
C=C[C@@]1(C)C[C@H](OC(=O)CSC(C)(C)CNC(=O)[C@@H](N)C(C)C)[C@@]2(C)C(C)CC[C@@]3(CCC(=O)[C@@H]32)[C@H](C)[C@H]1O (stereo not given in full),.,.,.,?,i,.
C[C@@H]1CN([C@H](C)CO)C(=O)c2cc(NS(=O)(=O)c3ccc(F)cc3)ccc2O[C@@H]1CN(C)Cc1ccc(Cl)c(Cl)c1,3,15µM*,18µM*,i,i,17
NC(=O)c1sc2nc3c(c(-c4ccc(Cl)cc4)c2c1N)CCCC3,2,2%,?,2.9µM*,?,-11
CCOC(=O)C1=C(CSCc2ccccc2)NC(=O)NC1c1cc(C)ccc1C (stereo not given),2,?,18µM*,9.2µM*,i,-3
COc1cccc(/C=C/C(=O)Nc2ccc(OC)nc2)c1,-3,-5%,0%,18µM*,?,3
O=C(Nc1cccc2cccnc12)c1ccc(Br)cc1,.,-3%,16%,.,.,-4
C/C(=N\NC(=O)C1COc2ccccc2O1)c1ccccn1 (stereo not given),-8,?,9.2µM*,?,?,-30
C[C@@H]1[C@H](c2ccccc2)OCCS(=O)(=O)N1Cc1ccc(F)cc1,.,.,.,?,i,.
CN(C)c1cc[n+](CC(=O)c2ccc(OC(F)F)cc2)cc1,1,-6%,21µM*,i,18µM*,-16
COc1cccc(-c2cnc3c(NC=O)cc(-c4ccc(N(C)C)cc4)cn23)c1,-16,.,.,?,?,.
CN(C)S(=O)(=O)c1cccc(NC(=O)CSc2nc3c(cc2C#N)C(=O)CC(C)(C)C3)c1,-4,-1%,?,16µM*,21µM*,32
COC(=O)CC[C@@H](/C=C/C(=O)OC(C)(C)C)Sc1ccc(C(C)(C)C)cc1,-2,.,.,.,.,.
NC(=O)c1ccc2c(=O)n3c(-c4cc(Cl)c(N)c(Cl)c4)csc3nc2c1,-6,-13%,?,i,23µM*,-3
CCOc1cc(C)c(Cl)cc1S(=O)(=O)NCc1ccc2c(c1)OCO2,-1,-3%,.,13µM*,?,10
NC(COCc1ccccc1)c1csc(Nc2nncc3ccccc23)n1 (stereo not given),-4,.,.,?,i,.
COc1ccc(-c2c(C)nn3c(N)c(C#N)cnc23)cc1OC,-3,-4%,?,9.2µM*,i,-8
COc1ccc(S(=O)(=O)n2nc(OC(=O)c3cccs3)cc2N)cc1,31,4%,7%,i,i,5
SMILES,PI4K2A block,A549 viability,Nrf2 block,KB-V1 MDR tox,KB-3-1 tox,Giardia kill
CC[N+]1(CC)CCC(=C(c2ccccc2)c2ccccc2)C1C (stereo not given),2,.,.,.,.,.
COc1cccc(C2c3c(ncn(-c4ccccc4C(C)(C)C)c3=N)Oc3ccc4ccccc4c32)c1 (stereo not given),.,-5%,-2%,.,.,.
CCn1c(O)c(C=Nc2ccccc2)n(-c2ccccc2)c1=S,2,-30%,-21%,?,5.8µM*,1
CCOC(=O)Nc1ccc2c(c1)[C@]1(CC(=O)N(CC(C)C)C1c1ccccc1)C(=O)N2C (stereo not given in full),-3,.,.,.,.,.
COc1cc(NC(=O)Cn2nc(-c3ccc(F)cc3)ccc2=O)ccc1-n1cnnn1,-2,?,26µM*,i,i,11
Cc1nn(C)c(Oc2cccc(Cl)c2)c1C#N,-1,0%,-17%,i,i,-3
O=C(Oc1c(CN2CCOCC2)cc(Cl)c2cccnc12)c1ccccc1Cl,-30,-24%,-23%,?,?,-6
CCC(C)NS(=O)(=O)c1ccc(NC(=O)C(Sc2ccccc2)c2ccccc2)cc1 (stereo not given),0,?,?,16µM*,?,17
CN(Cc1ccccc1)C(=O)c1cccc(NC(=O)Cc2ccc(NC(=O)C3CCCN(C(=O)CCc4ccccc4)C3)cc2)c1 (stereo not given),0,-2%,?,?,i,36
CCC(=O)Nc1ccc(C(=O)OCC(=O)c2ccc(C)c([N+](=O)[O-])c2)cc1,-2,.,7.3µM*,i,i,-1
NC(=O)C1CCN(C(=S)c2ccc(-c3ccc(Br)cc3)o2)CC1,-3,2%,?,i,i,13
COc1ccccc1NS(=O)(=O)c1cc(NC(=O)Nc2cccc(C)c2)ccc1N1CCCCC1,-3,0%,4%,?,i,-5
O=C(Cc1ccccc1)Nc1c(C(=O)Nc2ccccc2F)oc2ccccc12,2,4%,7%,i,i,.
COc1ccc(-c2cc(NC=O)c3ncc(-c4cc(OC)c(OC)c(OC)c4)n3c2)cc1,-1,.,.,0.046µM*,?,.
COc1ccc(C(=O)N2CCN(C(=O)c3cc(OC)c(OC)c(OC)c3)CC2)cc1,5,-2%,.,i,i,-23
CCCn1c(NCc2cccc(OC)c2O)nc2ccccc21,-1,-1%,12%,8.2µM*,i,6
COc1cccc(CN(C)C(=O)c2ccc(Cl)c(S(=O)(=O)N3CCCCCC3)c2)c1OC,0,-16%,18µM*,?,i,-8
O=C(CSc1ccc2ccccc2c1)NC1CCCc2ccccc21 (stereo not given),1,7%,-23%,15µM*,i,5
CCN(C(=O)c1oc2ccc(S(=O)(=O)N3CCCCCC3)cc2c1C)c1ccccc1,-3,9%,.,i,26µM*,.
CCC1=Nc2cc(C(=O)NC3CCC(C)CC3)ccc2Sc2ccc(C)cc21 (stereo not given),0,-4%,?,4.1µM*,4.6µM*,.
NS(=O)(=O)c1ccc(S(=O)(=O)N2CCN(c3nc(-c4cccs4)nc4ccccc34)CC2)cc1,.,2%,?,i,i,6
O=C(CSc1ccccn1)Nc1nonc1[N+](=O)[O-],4,-3%,?,10µM*,?,-12
